Compounds without any hit were thinned out: in the full panel of roughly 83,000, 20% have a hit.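 A percent growth of 40 corresponds to 60% growth inhibition; 0 means no net growth; -100 means all cells died. Active threshold: below 10.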 Calls of active or inactive are those of the source.
How the values were obtained:
Assay in all cases: NCI-60 one-dose screen, 48 h (100 = growth as untreated, 0 = no growth, -100 = all killed)
Settings in all cases: 10 µM unless noted
[1] = system: SK-MEL-2 melanoma
[2] = system: EKVX NSCLC
[3] = system: SN12C renal
[4] = system: UO-31 renal
[5] = system: TK-10 renal
[6] = system: ACHN renal
[7] = system: CAKI-1 renal
[8] = system: A498 renal
[9] = system: CCRF-CEM leukemia
[10] = system: MOLT-4 leukemia
[11] = system: SR leukemia
[12] = system: RPMI-8226 leukemia
[13] = system: OVCAR-8 ovarian
[14] = system: OVCAR-5 ovarian
[15] = system: OVCAR-4 ovarian
[16] = system: SK-OV-3 ovarian
[17] = system: IGROV1 ovarian
[18] = system: OVCAR-3 ovarian
[19] = system: HS 578T breast
[20] = system: NCI/ADR-RES ovarian

Measured: growth

O=C(NO)c1ccc(-n2nc(-c3ccccc3)c3ccccc32)cc1
active: [18] 1%
inactive: [1] 90.9% | [2] 42.3% | [3] 32.9% | [4] 34.6% | [5] 31.5% | [6] 26.9% | [7] 45.6% | [8] 58.8% | [9] 12.9% | [10] 26.9% | [11] 22.8% | [12] 32.6% | [13] 32.6% | [14] 63.8% | [15] 19.2% | [16] 58.7% | [17] 44.9% | [19] 55.5% | [20] 22.7%

[O-][n+]1c(Cl)cc(Cl)c2ccccc21
inactive: [1] 123% | [2] 76.9% | [3] 101% | [4] 78.5% | [5] 125% | [6] 99.5% | [7] 92.6% | [8] 73.2% | [9] 87.5% | [10] 88.7% | [11] 89.2% | [12] 95% | [13] 87.4% | [14] 101% | [15] 101% | [16] 94.4% | [17] 104% | [19] 92.2% | [20] 101%

C=C(C)[C@@H]1CC[C@]2(C(=O)N3CCN(C)CC3)CC[C@]3(C)[C@H](CC[C@@H]4[C@@]5(C)CC[C@H](O)C(C)(C)[C@@H]5CC[C@]43C)[C@@H]12
inactive: [1] 61.8% | [2] 92.5% | [8] 98.7% | [16] 125%
active: [3] -74.2% | [4] -86.1% | [5] -93.3% | [6] -92% | [7] -84% | [9] -36.6% | [10] -35.7% | [11] -19.9% | [12] -40.1% | [13] -55% | [14] -13.8% | [15] -79.6% | [17] -72.6% | [19] -46.1% | [20] -42.7%

COc1ccc(/C=C/c2nc(Nc3ccc(S(=O)(=O)NC(C)=O)cc3)c3ccccc3n2)cc1
inactive: [1] 99% | [2] 81.6% | [3] 86.7% | [4] 80.6% | [5] 92% | [6] 68.6% | [7] 59.6% | [9] 81.7% | [10] 79.3% | [11] 53.9% | [12] 76.9% | [13] 76.2% | [14] 72.5% | [15] 79.4% | [16] 90.2% | [17] 91.6% | [18] 95.5% | [19] 82.8% | [20] 85.9%
active: [8] 9.58%

COc1ccc(-c2nc([C@@H](C)Sc3nc(N)cc(N)n3)c(C)s2)cc1OCCN1CCOCC1
inactive: [1] 104% | [2] 105% | [3] 99.8% | [4] 73.7% | [5] 104% | [6] 92.3% | [7] 90.6% | [8] 35.6% | [9] 83.7% | [10] 85.1% | [11] 97.5% | [12] 70.3% | [13] 95.8% | [14] 121% | [16] 131% | [17] 123% | [18] 102% | [19] 94.2% | [20] 101%

NS(=O)(=O)c1ccc(CCN2C(=O)C3C(C2=O)C2(Cl)C(Cl)=C(Cl)C3(Cl)C2(Cl)Cl)cc1 (configuration not stated)
inactive: [1] 99% | [2] 93% | [3] 99.9% | [4] 85.8% | [5] 110% | [6] 111% | [7] 71.7% | [8] 114% | [9] 49.6% | [10] 88.3% | [11] 98.1% | [12] 53% | [13] 107% | [14] 98.2% | [15] 96.2% | [16] 115% | [17] 97.3% | [18] 108% | [19] 96.8% | [20] 98.7%

OCc1cnccc1NCCCCOc1ccc(Oc2ccccc2)cc1
inactive: [1] 81.6% | [2] 50.6% | [3] 70.7% | [4] 49.8% | [5] 66.1% | [6] 80.3% | [7] 70.7% | [8] 76.9% | [9] 53.9% | [10] 45.1% | [11] 31.7% | [12] 24.7% | [13] 65.1% | [14] 84.1% | [15] 63.2% | [16] 87.2% | [18] 66.6% | [19] 59.6% | [20] 65.8%

C=C1C(=O)O[C@H]2[C@H]1CC/C(CNC(=O)c1cccc3ccccc13)=C\CC[C@@]1(C)O[C@@H]21
inactive: [1] 70.7% | [2] 65.9% | [3] 25% | [4] 37.9% | [5] 34.8% | [6] 11.6% | [7] 40% | [8] 81.8% | [11] 16.5% | [13] 43.5% | [14] 68.8% | [15] 63.2% | [16] 110% | [17] 31.3% | [18] 24.8% | [19] 69.9% | [20] 80.9%
active: [9] 1.76% | [10] 4.8% | [12] 2.93%

CC(C)(C)c1cc(C=O)cc(C(C)(C)C)c1O
inactive: [1] 96.2% | [2] 126% | [3] 104% | [4] 103% | [5] 93.2% | [6] 105% | [7] 113% | [8] 105% | [9] 14.3% | [10] 14.8% | [11] 101% | [12] 72.7% | [13] 94.1% | [14] 108% | [15] 98.7% | [16] 110% | [17] 106% | [18] 101% | [20] 98.8%

CC(=O)Oc1ccc(/C=N/NC(N)=S)nc1
inactive: [1] 79.2% | [2] 105% | [3] 73.6% | [4] 52.7% | [5] 108% | [6] 13.2% | [7] 49.8% | [8] 88.6% | [9] 39.3% | [10] 56% | [11] 27.9% | [12] 88.7% | [13] 46.3% | [14] 110% | [15] 56% | [16] 88% | [17] 92.3% | [18] 68% | [19] 127% | [20] 41.9%

Cc1nn(-c2ccccc2)c(Cl)c1/C=C/C(=O)c1ccc(F)cc1
active: [9] 4.52% | [11] 4.28% | [12] -15.6%
inactive: [1] 92.8% | [2] 93.1% | [3] 88.9% | [4] 79.1% | [5] 101% | [6] 97.5% | [7] 95.9% | [8] 81.5% | [10] 20.7% | [13] 86.4% | [14] 97.4% | [16] 110% | [17] 104% | [18] 102% | [19] 114%

COCc1cnccc1NC1CCCCCC1
inactive: [1] 107% | [2] 102% | [3] 99.4% | [4] 86.3% | [5] 94.1% | [6] 108% | [7] 94.4% | [8] 84.4% | [9] 101% | [10] 94.4% | [11] 101% | [12] 104% | [13] 96.3% | [14] 108% | [15] 98.6% | [16] 111% | [17] 110% | [19] 96% | [20] 100%

COc1ccc(/C=C/c2nc(Nc3ccc(Cl)cc3)c3ccccc3n2)cc1
inactive: [1] 89.2% | [2] 81.8% | [3] 38.5% | [4] 34.3% | [5] 70.8% | [6] 49.4% | [7] 56.5% | [8] 16.6% | [10] 32.1% | [12] 52.9% | [13] 61.4% | [14] 73.2% | [15] 60.2% | [16] 83.6% | [17] 75.9% | [18] 67.2% | [19] 70.5% | [20] 65.7%
active: [9] 8.06% | [11] -3.22%

Cc1nc2ccc(Cl)cn2c1-c1nnc(SCc2ccc([N+](=O)[O-])cc2)o1
inactive: [1] 84.9% | [2] 65.3% | [3] 48.4% | [4] 39.5% | [5] 91.3% | [6] 31.3% | [7] 65.7% | [8] 48.7% | [9] 116% | [10] 93.7% | [13] 36.8% | [14] 83.7% | [15] 32.5% | [17] 62.3% | [18] 66.8% | [19] 45.6% | [20] 36.1%

COc1cc(OC)cc(C(=O)C[n+]2cccc3cc[nH]c32)c1
inactive: [1] 103% | [2] 98% | [3] 87.3% | [4] 71.2% | [5] 118% | [6] 101% | [7] 89% | [8] 92.1% | [9] 99.2% | [10] 105% | [11] 116% | [12] 106% | [13] 103% | [14] 98.9% | [16] 104% | [17] 94.2% | [18] 106% | [19] 101% | [20] 101%

Clc1ccc(-c2ccc(CNCC3CCNCC3)o2)c(-c2ccccc2)c1
inactive: [16] 45.4%
active: [1] -75.7% | [2] -15% | [3] -75.6% | [4] -95.1% | [5] -85.3% | [6] -96.8% | [7] -85.3% | [8] 6.29% | [9] -62.7% | [10] -62.7% | [11] -60.9% | [13] -66.9% | [14] -90.6% | [15] -38.2% | [17] -64% | [18] -79.9% | [19] -49.8% | [20] -32.5%
